Bioassay records: PubChem, National Center for Advancing Translational Sciences (NCATS)
ELG1 DNA repair: blocks ELG1-dependent DNA repair in HEK293T cells; HEK293T ELG1-luciferase reporter, luminescence, 16 h; DNA damage induced by 5-fluorouridine; Potency, µM (doses to about 46.1 µM), for inactives: top-dose activity change, negative = inhibition, hits mostly inhibitors; actives 2.3% (n = 330,000); also: % is scaled to controls: 0 for no effect and ±100 for the full control effect; nearly all actives have a fitted effect of over 55% in size
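In this reporter screen, reduction of luminescence relative to DMSO vehicle indicated activity. Compounds and 5-fluorouridine were added together to 2,000 cells per well, incubated for 16 hr at 37 °C, then developed with ONE-Glo.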
ELG1 genotoxic: induces genotoxicity in HEK293T cells with luciferase-tagged ELG1. HEK293T ELG1-luciferase reporter, luminescence, 16 h. actives 1.3% (n = 330,000). Potency, µM (series often up to 46 µM), without a hit: at the top dose activity change, positive = activation, actives largely listed as activators; also: % of control where 0% means no effect; nearly all actives have a fitted effect of over 60% in size
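HEK293T cells expressing luciferase-tagged ELG1 were treated with compound or DMSO for 16 hr at 37°C. Luciferase activity was then read after 30 min with ONE-Glo at room temperature; rising signal flags genetic stress.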
FLuc modulator: firefly luciferase modulation, counter-screen for miR-21 project; Potency, µM (top dose mostly 57.5 µM), for the others: at the highest dose activity change, negative = inhibition, usual class: inhibitors; AID 588342; purified FLuc, Km substrates, luminescence inhibition; actives 6.9% (n = 360,000); P08659;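 also: plate controls were vehicle for no effect and reference inhibitor for full effect; nearly all actives have a fitted effect of over 55% in size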
Target sequence (P08659 whole entry, looked up): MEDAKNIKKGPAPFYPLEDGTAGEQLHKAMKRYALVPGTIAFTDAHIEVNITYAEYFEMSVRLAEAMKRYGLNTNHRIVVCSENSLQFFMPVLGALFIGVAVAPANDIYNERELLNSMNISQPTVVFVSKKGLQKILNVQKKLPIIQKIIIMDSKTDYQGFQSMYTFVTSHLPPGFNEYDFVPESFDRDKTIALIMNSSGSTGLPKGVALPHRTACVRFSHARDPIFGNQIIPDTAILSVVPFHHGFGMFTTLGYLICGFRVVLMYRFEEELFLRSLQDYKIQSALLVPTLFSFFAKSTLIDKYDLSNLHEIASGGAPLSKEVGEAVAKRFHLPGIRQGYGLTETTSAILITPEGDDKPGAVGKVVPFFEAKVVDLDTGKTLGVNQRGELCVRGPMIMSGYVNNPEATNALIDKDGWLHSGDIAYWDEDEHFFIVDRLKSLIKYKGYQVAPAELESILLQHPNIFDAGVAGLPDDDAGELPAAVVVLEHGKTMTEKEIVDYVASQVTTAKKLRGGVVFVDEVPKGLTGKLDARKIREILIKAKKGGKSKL
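Biochemical qHTS of compounds, final roughly 60 µM downward over six points, against 10 nM purified firefly luciferase using Km concentrations of substrates (10 uM D-luciferin, 10 uM ATP) in Tris acetate pH 7.5 buffer; luminescence output.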
NPC1 promoter act: activates the NPC1 promoter | Huh7 NPC1 promoter luciferase reporter, 24 h | actives 2.4% (n = 320,000) | Potency, µM (top dose mostly 9.22 µM), without a hit: at the highest dose activation, actives largely listed as activators; also: % of control where 0% means no effect; nearly all actives have a fitted effect of over 60% in size
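Luminescence from an NPC1 promoter-driven luciferase reporter in stably transfected Huh7 cells was measured after 24 h compound treatment at 37 °C, followed by 10 min ambient incubation with luciferase detection reagent.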
Rab9 prom act: Rab9 promoter activation | Huh7 Rab9 promoter-luciferase reporter, luminescence, 24 h | Potency, µM (series often up to 9.22 µM), without a hit: top-dose activation, negative = inhibition, hits mostly activators | actives 2.8% (n = 320,000) | AID 485297; also: % of control where 0% means no effect; nearly all actives have a fitted effect of over 60% in size
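Huh7 reporter line, Rab9 promoter upstream of luciferase. Compound exposure 24 h at 37 °C in reduced-serum medium with 10% FBS. Read-out: luminescence.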
SMN2 splice up: enhancers of SMN2 splice variant expression. actives 2.8% (n = 210,000). HEK293 SMN2-luciferase splicing reporter, luminescence, 30-36 h. Potency, µM (highest dose often 46.1 µM), without a hit: top-dose activity change, positive = activation, actives largely listed as activators; also: % of control where 0% means no effect; nearly all actives have a fitted effect of over 55% in size
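HEK293 cells carry an SMN2 […]–luciferase reporter in which exon 7 inclusion puts luciferase in frame. Cells were plated 10-12 h before compound addition, then incubated 30-36 h at 37C. ONE-Glo luminescence was read; sodium butyrate at 4.5 mM final served as control.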
Numbers without * were called inactive; ? = inconclusive; nt = not tested or not shown; [ ] = another dose, or the depositor's remark. Rows were chosen to be rich in hits. Some 9.4% of all compounds tested hit in one or more screens of this group. Calls follow the shape of the dose curve; as a rule, active = well fitted curve in the direction sought with a large enough effect; inconclusive = small, poorly fitted or top-dose-only effect, or another doubt; inactive = no such curve, though single readings can be large; an effect the other way counts as inactive or inconclusive. Potency is read from the fitted curve at half-maximal effect.

SMILES	ELG1 DNA repair	ELG1 genotoxic	FLuc modulator	NPC1 promoter act	Rab9 prom act	SMN2 splice up
CC1CCC(NC(=O)C2(C)Cc3ccccc3C(=O)N2Cc2ccc(Cl)cc2)CC1 (stereo not drawn)	nt	nt	-1.7%	nt	nt	-7.0%
CCc1nnc(NC(=O)c2sc3nc4c(cc3c2N)CCCCC4)s1	?	?	1.69µM*	2.24µM*	1.58µM*	8.91µM*
Cc1ccc(N(Cc2ccc(C(=O)NCCSc3ccccn3)cc2)S(C)(=O)=O)cc1C	9.2µM*	-8.4%	-1.7%	0.9%	-3.8%	-45.1%
Cc1cccc(NC(=O)c2cc3ccccc3o2)c1	?	20.6µM*	3.79µM*	1.26µM*	1.41µM*	12.6µM*
COc1ccc(NC(=O)COc2ccc(S(=O)(=O)NC3CCCCC3)cc2)c(OC)c1	nt	nt	0.5%	nt	nt	7.9%
Cc1cccc(OCCN2C(=O)C(=O)c3cc(C)ccc32)c1	-10.7%	?	12µM*	-11.1%	-17.7%	-9.4%
CCOc1ccc(N(C)C(=O)C2CCN(S(=O)(=O)c3ccc4c(c3)CCCN4C(C)=O)CC2)cc1	nt	nt	-4.6%	nt	nt	nt
COc1ccccc1CNC(=O)Cc1csc2nc(-c3ccc(Cl)cc3)cn12	nt	nt	-18.5%	nt	nt	nt
COc1cccc(OC)c1C(=O)Nc1ccc2c(c1)OCCO2	11.5%	-1.2%	-0.7%	-1.6%	-10.7%	0.6%
O=C(O)CCC(=O)OCc1c(-c2ccccc2)ncc2ccccc12	16.8%	-0.2%	-12.3%	0.8%	-0.5%	nt
CCOC(=O)c1c(/N=C/N(C)C)sc(/C=N/Nc2ccccc2)c1-c1ccccc1Cl	20.6µM*	-2.3%	12µM*	-3.2%	2.1%	nt
COc1ccc(OC)c(NCc2cccn2-c2nnc(N3CCCCC3)s2)c1	nt	nt	-19.8%	nt	nt	nt
Nc1c(C(=O)Nc2nc3ccccc3s2)sc2nc(-c3cccs3)ccc12	?	?	2.39µM*	?	?	?
Cc1cc(C(=O)OCC(=O)c2ccc(Br)s2)no1	?	0.4%	9.53µM*	-9.9%	-0.4%	-6.9%
Cc1cc(C)c[n+](C2=C([O-])c3ccccc3C(=O)/C2=N\S(=O)(=O)c2cccs2)c1	11.6µM*	-6.6%	-0.1%	-17.9%	-27.9%	-73.4%
CCCCCCn1c(/C=C/c2ccccc2)nc2ccccc21	nt	nt	3.01µM*	nt	nt	-81.8%
COc1ccc(OC)c(NC(=O)CN(c2ccc(C)cc2)S(=O)(=O)c2c(C)noc2C)c1	?	-4.3%	1.1%	-1.9%	-1.4%	-14.7%
Cc1ccc(-c2nc(-c3cccs3)c(-c3cccs3)[nH]2)cc1	nt	nt	-0.7%	nt	nt	-15.3%
COc1ccc2nc(NC(=O)CSc3nnc(C)s3)sc2c1	?	20.6µM*	?	2.51µM*	?	26.2%
COc1ccccc1C(=O)COC(=O)c1ccc(N(C)C)cc1	?	?	5.36µM*	3.16µM*	3.55µM*	22.4µM*
CCN1CCN(c2cc3c(cc2F)c(=O)c(S(=O)(=O)c2ccc(OC)cc2)cn3CC)CC1	nt	nt	-6.3%	nt	nt	nt
COc1cc(C(=O)Nc2ccc3oc(-c4cccnc4)nc3c2)cc(OC)c1OC	23.1µM*	-6.7%	3.3%	-1.7%	-1.6%	-43.9%
C[C@@H]1CC[C@H]2[C@H](C)[C@H]3CC[C@H]4C5[C@@H](O)CC6=CC(=O)CC[C@]6(C)[C@H]5C[C@H]4C3C(=O)N2C1 (stereo partly drawn)	nt	nt	nt	nt	nt	0.9%
Cc1ccc(Nc2cc(-c3ccccc3)nc(C)n2)cc1	nt	nt	23.9µM*	nt	nt	nt
CCCCOc1cccc(C(=O)Nc2cc(NC(=O)c3ccco3)ccc2OC)c1	nt	nt	?	nt	nt	-21.2%
SMILES	ELG1 DNA repair	ELG1 genotoxic	FLuc modulator	NPC1 promoter act	Rab9 prom act	SMN2 splice up
CCOc1ccccc1OCCC(=O)Nc1ccc2c(c1)OCO2	?	1.7%	nt	nt	nt	nt
O=C(Nc1ccc(CCC(=O)N2CCCC2)cc1)c1ncn[nH]1	22.2%	-0.4%	?	-3.6%	3.3%	7.8%
CC(=O)Nc1ccc(NC(=O)Nc2ccccc2)cc1	?	16.7%	16.9µM*	?	?	nt
O=C(CCS(=O)(=O)c1ccccc1)Nc1ccc(-c2nc3ccccc3s2)c(O)c1	?	14.1%	2.6%	?	1.26µM*	2.51µM*
C(=N\Nc1ccccc1)/c1ccc(N2CCOCC2)cc1	?	?	7.57µM*	3.16µM*	2.82µM*	17.8µM*
CCOC(=O)c1c(C)[nH]c(C(=O)CSc2ccccc2)c1C	?	0.651µM*	0.536µM*	0.562µM*	0.398µM*	nt
COc1cccc(N2CCN(C(=O)c3ccc(CS(=O)Cc4ccc(Cl)cc4)o3)CC2)c1 (stereo not drawn)	20.6µM*	-10.5%	0.6%	-1.2%	-1.3%	nt
Cc1nc2ccc(S(=O)(=O)NCC(=O)N3CCN(c4ccccc4)CC3)cc2s1	23.1µM*	-12.0%	3.6%	-2.0%	-0.2%	-25.5%
CC(C)CCNC(=O)CN1C(=O)c2cccnc2Oc2ccccc21	nt	nt	-4.7%	nt	nt	14.7%
COc1cc(NC(=O)c2ccc3c(SCC(=O)O)c4c(nc3c2)CCC4)cc(OC)c1OC	-3.3%	3.8%	-15.5%	-3.4%	0.4%	nt
O=C(N/N=C/C=C/c1ccccc1)c1ccncc1	?	1.3%	-9.9%	-0.1%	-4.8%	0.7%
Cn1c(=S)[nH]c2sc3c(c2c1=O)CCC(C(C)(C)C)C3 (stereo not drawn)	?	7.3%	4.26µM*	?	?	nt
CNC(=O)c1ccc(Nc2nc(-c3ccccc3)nc3ccccc23)cc1	14.6µM*	-15.7%	?	15.7%	16.1%	nt
Cc1nnc(SC(C)C(=O)Nc2ccc3c(c2)OCCO3)s1 (stereo not drawn)	4.8%	4.8%	?	0.5%	-1.9%	21.8%
CCNc1nc(Oc2ccc(C(=O)OC)cc2)nc(N(C)C)n1	-18.1%	0.8%	3.2%	-0.3%	-3.2%	-19.3%
Cc1ccc(/C=N/Nc2cccc3cccnc23)c(O)c1	?	?	1.51µM*	3.98µM*	?	nt
C=CCNC(=S)NNC(=O)c1cc(-c2cccnc2)nc2ccccc12	-4.7%	3.1%	9.53µM*	-0.2%	5.9%	nt
Cc1cccc(OCCN2C(=O)C(=O)c3cccc(C)c32)c1	6.0%	0.0%	-0.3%	-4.2%	-1.7%	-6.6%
C=CCn1c(COc2cc(C)ccc2C(C)C)nnc1SCC(=O)c1c(N)n(C)c(=O)n(C)c1=O	?	-4.2%	4.78µM*	1.1%	-3.5%	-29.2%
CC(=O)c1ccc(N2CCN(S(=O)(=O)c3ccc(-c4coc(C)n4)cc3)CC2)cc1	nt	nt	-1.0%	nt	nt	nt
Cc1ccc(NC(=O)C2(C)Cc3ccccc3C(=O)O2)c(C)c1 (stereo not drawn)	nt	nt	3.7%	nt	nt	1.6%
